The values that follow come from article PMC7862700, “An all-to-all approach to the identification of sequence-specific readers for epigenetic DNA modifications on cytosine”.

Chain of CRX (O43186 whole entry): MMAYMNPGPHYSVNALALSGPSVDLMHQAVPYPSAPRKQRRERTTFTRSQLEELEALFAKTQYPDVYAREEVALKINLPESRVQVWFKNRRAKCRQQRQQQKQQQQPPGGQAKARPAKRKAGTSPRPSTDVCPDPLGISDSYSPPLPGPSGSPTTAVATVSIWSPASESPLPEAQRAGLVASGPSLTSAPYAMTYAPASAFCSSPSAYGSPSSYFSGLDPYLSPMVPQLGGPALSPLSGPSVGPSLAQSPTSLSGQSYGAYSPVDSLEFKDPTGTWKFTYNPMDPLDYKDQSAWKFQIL

The target of the first assay is T1, ETV2 (Homo sapiens, UniProt O00321 1-342).
T1 sequence: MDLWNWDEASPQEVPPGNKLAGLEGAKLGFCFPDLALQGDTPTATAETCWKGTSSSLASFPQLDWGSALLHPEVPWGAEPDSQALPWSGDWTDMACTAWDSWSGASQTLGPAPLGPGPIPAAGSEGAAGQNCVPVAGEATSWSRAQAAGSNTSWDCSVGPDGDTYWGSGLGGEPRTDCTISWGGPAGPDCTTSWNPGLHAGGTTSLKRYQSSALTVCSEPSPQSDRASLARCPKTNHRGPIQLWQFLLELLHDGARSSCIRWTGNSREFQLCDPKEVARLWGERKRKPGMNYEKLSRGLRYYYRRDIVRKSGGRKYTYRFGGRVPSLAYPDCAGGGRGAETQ
The assay can be described thus: DAPPL (digital affinity profiling via proximity ligation, sequencing); 10 mM Tris-HCl pH 7.5, 50 mM NaCl, 1 mM DTT, 4% glycerol, room temperature, 30 min; GST-TFs on glutathione beads, 16-mer random dsDNA library, 0.1% formaldehyde crosslink after washing; high values mean tight binding. The note with it: protein: recombinant; tags: N-terminal GST; dsDNA, one strand shown. The gist of the method: (§1)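 Binding signal is given per hexamer as its read frequency for a factor divided by its frequency in the tag-only sample. GST-fused human transcription factors were expressed in yeast, captured on glutathione beads, barcoded with DNA and pooled with that sample, then incubated with 200 nmole of a 16-mer random double-stranded DNA library in Tris/NaCl/DTT/glycerol buffer for 30 min at room temperature. The pools were then washed, crosslinked, proximity-ligated, amplified by PCR and sequenced on an Illumina NextSeq500.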
With GCTCTA, the binding signal is 1.19 fold enrichment (6-mer frequency, TF over GST control).
The same measure, in the same setting: then TCCGGT, with 3.65 fold enrichment (6-mer frequency, TF over GST control); and ATTTTG, with 1.33 fold enrichment (6-mer frequency, TF over GST control).
Still for that read-out and setting: then CCCCTC, with 1.49 fold enrichment (6-mer frequency, TF over GST control); and ATGTTA, with 1.24 fold enrichment (6-mer frequency, TF over GST control).
The same measure, in the same setting: for TTGGTG the value was 1.52 fold enrichment (6-mer frequency, TF over GST control).
In the case of TCCTCC, the binding signal is 1.86 fold enrichment (6-mer frequency, TF over GST control).
As for TTTCGA, the binding signal is 1.32 fold enrichment (6-mer frequency, TF over GST control).
In the case of CAAAAA, the binding signal is 1.17 fold enrichment (6-mer frequency, TF over GST control).
Turning to TGCTTC, the binding signal is 2.38 fold enrichment (6-mer frequency, TF over GST control).
Same read-out and setting: then TCACTC, with 1.35 fold enrichment (6-mer frequency, TF over GST control); and ATACAA, with 1.04 fold enrichment (6-mer frequency, TF over GST control).
Still for that read-out and setting: for TTTTGG the value was 1.6 fold enrichment (6-mer frequency, TF over GST control).
Same read-out and setting: then TAACTG, with 1.31 fold enrichment (6-mer frequency, TF over GST control); and CAATCT, with 1.3 fold enrichment (6-mer frequency, TF over GST control).
In the case of ATTATT, the binding signal is 1.11 fold enrichment (6-mer frequency, TF over GST control).
As to AGTGCT, the binding signal was 1.42 fold enrichment (6-mer frequency, TF over GST control).
Same read-out and setting: for TGGATG the value was 1.49 fold enrichment (6-mer frequency, TF over GST control).
For TAATCT, the binding signal was 1.34 fold enrichment (6-mer frequency, TF over GST control).
The same measure, in the same setting: for TGCTCC the value was 1.48 fold enrichment (6-mer frequency, TF over GST control); for CTGGTT, 1.2 fold enrichment (6-mer frequency, TF over GST control).
With AATTAC, the binding signal is 1.38 fold enrichment (6-mer frequency, TF over GST control).
On the same count and under the same terms, then TTAAGG, with 1.23 fold enrichment (6-mer frequency, TF over GST control); and ACTACG, with 1.33 fold enrichment (6-mer frequency, TF over GST control).
The same measure, in the same setting: for CTATGC the value was 1.55 fold enrichment (6-mer frequency, TF over GST control); for TCATCC, 1.44 fold enrichment (6-mer frequency, TF over GST control); for GTATCT, 1.23 fold enrichment (6-mer frequency, TF over GST control).
Same read-out and setting: then TCATTT, with 1.5 fold enrichment (6-mer frequency, TF over GST control); and CTCTCT, with 1.63 fold enrichment (6-mer frequency, TF over GST control).
As for AAGTTA, the binding signal is 1.27 fold enrichment (6-mer frequency, TF over GST control).
On the same count and under the same terms, then ATCACC, with 1.03 fold enrichment (6-mer frequency, TF over GST control).
Still for that read-out and setting: then ATCCTT, with 1.57 fold enrichment (6-mer frequency, TF over GST control); and GGTATT, with 1.12 fold enrichment (6-mer frequency, TF over GST control); and CATATA, with 1.17 fold enrichment (6-mer frequency, TF over GST control).
For TACCTC, the binding signal was 1.24 fold enrichment (6-mer frequency, TF over GST control).
On to ACGAAT, for which the binding signal is 1.15 fold enrichment (6-mer frequency, TF over GST control).
Still for that read-out and setting: then AATTGC, with 1.44 fold enrichment (6-mer frequency, TF over GST control); and TTAAAG, with 1.12 fold enrichment (6-mer frequency, TF over GST control); and CTATTC, with 1.37 fold enrichment (6-mer frequency, TF over GST control).
The same measure, in the same setting: for TTTTGT the value was 1.28 fold enrichment (6-mer frequency, TF over GST control).

Another assay addresses T2, ELF3 (Homo sapiens, UniProt P78545 1-371).
T2 sequence: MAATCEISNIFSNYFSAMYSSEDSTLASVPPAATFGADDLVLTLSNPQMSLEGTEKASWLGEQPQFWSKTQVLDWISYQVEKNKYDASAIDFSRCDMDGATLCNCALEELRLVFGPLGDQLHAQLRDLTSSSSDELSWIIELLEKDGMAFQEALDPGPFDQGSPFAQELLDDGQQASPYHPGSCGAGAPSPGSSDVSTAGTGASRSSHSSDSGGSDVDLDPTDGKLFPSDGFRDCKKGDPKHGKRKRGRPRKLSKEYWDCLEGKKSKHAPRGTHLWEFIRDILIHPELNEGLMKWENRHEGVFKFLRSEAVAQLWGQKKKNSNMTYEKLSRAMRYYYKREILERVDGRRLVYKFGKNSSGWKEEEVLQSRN
The assay is described as above. The note with it: protein: recombinant; tags: N-terminal GST; dsDNA, one strand shown. A digest of the protocol:
as §1
Regarding GCTCTA, the binding signal is 1.28 fold enrichment (6-mer frequency, TF over GST control).
Still for that read-out and setting: for TCCGGT the value was 3.41 fold enrichment (6-mer frequency, TF over GST control); for ATTTTG, 1.31 fold enrichment (6-mer frequency, TF over GST control); for CCCCTC, 1.35 fold enrichment (6-mer frequency, TF over GST control).
The same measure, in the same setting: then ATGTTA, with 1.17 fold enrichment (6-mer frequency, TF over GST control); and TTGGTG, with 1.3 fold enrichment (6-mer frequency, TF over GST control).
The same measure, in the same setting: for TCCTCC the value was 1.22 fold enrichment (6-mer frequency, TF over GST control).
TTTCGA: the binding signal was 1.39 fold enrichment (6-mer frequency, TF over GST control).
On the same count and under the same terms, for CAAAAA the value was 1.12 fold enrichment (6-mer frequency, TF over GST control); for TGCTTC, 2.25 fold enrichment (6-mer frequency, TF over GST control).
Same read-out and setting: for TCACTC the value was 1.26 fold enrichment (6-mer frequency, TF over GST control); for ATACAA, 1.16 fold enrichment (6-mer frequency, TF over GST control).
Still for that read-out and setting: for TTTTGG the value was 1.44 fold enrichment (6-mer frequency, TF over GST control); for TAACTG, 1.47 fold enrichment (6-mer frequency, TF over GST control); for CAATCT, 1.19 fold enrichment (6-mer frequency, TF over GST control).
In the case of ATTATT, the binding signal is 1.1 fold enrichment (6-mer frequency, TF over GST control).
For the sequence AGTGCT, the binding signal was 1.02 fold enrichment (6-mer frequency, TF over GST control).
Same read-out and setting: for TGGATG the value was 1.65 fold enrichment (6-mer frequency, TF over GST control); for TAATCT, 1.57 fold enrichment (6-mer frequency, TF over GST control).
Turning to TGCTCC, the binding signal was 1.47 fold enrichment (6-mer frequency, TF over GST control).
Same read-out and setting: for CTGGTT the value was 1.22 fold enrichment (6-mer frequency, TF over GST control).
On the same count and under the same terms, then AATTAC, with 1.36 fold enrichment (6-mer frequency, TF over GST control); and TTAAGG, with 1.2 fold enrichment (6-mer frequency, TF over GST control); and ACTACG, with 1.28 fold enrichment (6-mer frequency, TF over GST control).
The same measure, in the same setting: for CTATGC the value was 1.2 fold enrichment (6-mer frequency, TF over GST control); for TCATCC, 1.49 fold enrichment (6-mer frequency, TF over GST control); for GTATCT, 1.26 fold enrichment (6-mer frequency, TF over GST control).
Take TCATTT: the binding signal is 1.24 fold enrichment (6-mer frequency, TF over GST control).
Still for that read-out and setting: then CTCTCT, with 1.58 fold enrichment (6-mer frequency, TF over GST control); and AAGTTA, with 1.15 fold enrichment (6-mer frequency, TF over GST control).
On the same count and under the same terms, for ATCACC the value was 1.17 fold enrichment (6-mer frequency, TF over GST control); for ATCCTT, 1.47 fold enrichment (6-mer frequency, TF over GST control).
Same read-out and setting: then GGTATT, with 1.1 fold enrichment (6-mer frequency, TF over GST control); and CATATA, with 1.07 fold enrichment (6-mer frequency, TF over GST control); and TACCTC, with 1.27 fold enrichment (6-mer frequency, TF over GST control).
Take ACGAAT: the binding signal is 1.12 fold enrichment (6-mer frequency, TF over GST control).
On the same count and under the same terms, then AATTGC, with 1.5 fold enrichment (6-mer frequency, TF over GST control); and TTAAAG, with 1.26 fold enrichment (6-mer frequency, TF over GST control); and CTATTC, with 1.38 fold enrichment (6-mer frequency, TF over GST control).
Still for that read-out and setting: for TTTTGT the value was 1.43 fold enrichment (6-mer frequency, TF over GST control).

A further assay deals with CRX (Homo sapiens, UniProt O43186 1-299). The assay is described as above. Conditions: protein: recombinant; tags: N-terminal GST; dsDNA, one strand shown. A digest of the protocol:
as §1
In the case of GCTCTA, the binding signal was 1.36 fold enrichment (6-mer frequency, TF over GST control).
In the case of TCCGGT, the binding signal was 1.04 fold enrichment (6-mer frequency, TF over GST control).
On the same count and under the same terms, then ATTTTG, with 1.32 fold enrichment (6-mer frequency, TF over GST control); and CCCCTC, with 1.14 fold enrichment (6-mer frequency, TF over GST control); and ATGTTA, with 1.31 fold enrichment (6-mer frequency, TF over GST control).
Still for that read-out and setting: for TTGGTG the value was 1.28 fold enrichment (6-mer frequency, TF over GST control); for TCCTCC, 1.4 fold enrichment (6-mer frequency, TF over GST control).
Regarding TTTCGA, the binding signal was 1.86 fold enrichment (6-mer frequency, TF over GST control).
Same read-out and setting: then CAAAAA, with 1.02 fold enrichment (6-mer frequency, TF over GST control).
Still for that read-out and setting: then TGCTTC, with 1.22 fold enrichment (6-mer frequency, TF over GST control); and TCACTC, with 1.05 fold enrichment (6-mer frequency, TF over GST control).
Still for that read-out and setting: for ATACAA the value was 1.07 fold enrichment (6-mer frequency, TF over GST control); for TTTTGG, 1.6 fold enrichment (6-mer frequency, TF over GST control).
For TAACTG, the binding signal was 1.5 fold enrichment (6-mer frequency, TF over GST control).
Same read-out and setting: then CAATCT, with 1.42 fold enrichment (6-mer frequency, TF over GST control); and ATTATT, with 2.37 fold enrichment (6-mer frequency, TF over GST control).
Still for that read-out and setting: for AGTGCT the value was 1.16 fold enrichment (6-mer frequency, TF over GST control); for TGGATG, 1.45 fold enrichment (6-mer frequency, TF over GST control); for TAATCT, 5.78 fold enrichment (6-mer frequency, TF over GST control).
As for TGCTCC, the binding signal was 1.12 fold enrichment (6-mer frequency, TF over GST control).
Still for that read-out and setting: then CTGGTT, with 1.22 fold enrichment (6-mer frequency, TF over GST control); and AATTAC, with 1.74 fold enrichment (6-mer frequency, TF over GST control).
The same measure, in the same setting: for TTAAGG the value was 2.78 fold enrichment (6-mer frequency, TF over GST control).
The same measure, in the same setting: for ACTACG the value was 1.08 fold enrichment (6-mer frequency, TF over GST control).
CTATGC: the binding signal is 1.15 fold enrichment (6-mer frequency, TF over GST control).
On the same count and under the same terms, for TCATCC the value was 1.65 fold enrichment (6-mer frequency, TF over GST control).
The same measure, in the same setting: for GTATCT the value was 1.02 fold enrichment (6-mer frequency, TF over GST control).
Still for that read-out and setting: then TCATTT, with 1.16 fold enrichment (6-mer frequency, TF over GST control); and CTCTCT, with 1.5 fold enrichment (6-mer frequency, TF over GST control); and AAGTTA, with 1.26 fold enrichment (6-mer frequency, TF over GST control).
ATCACC: the binding signal is 1.14 fold enrichment (6-mer frequency, TF over GST control).
Turning to ATCCTT, the binding signal is 2.37 fold enrichment (6-mer frequency, TF over GST control).
On the same count and under the same terms, for GGTATT the value was 1.66 fold enrichment (6-mer frequency, TF over GST control); for CATATA, 1.09 fold enrichment (6-mer frequency, TF over GST control); for TACCTC, 1.19 fold enrichment (6-mer frequency, TF over GST control).
With ACGAAT, the binding signal was 1.21 fold enrichment (6-mer frequency, TF over GST control).
On the same count and under the same terms, then AATTGC, with 1.17 fold enrichment (6-mer frequency, TF over GST control).
Same read-out and setting: then TTAAAG, with 2.66 fold enrichment (6-mer frequency, TF over GST control).
Same read-out and setting: then CTATTC, with 1.16 fold enrichment (6-mer frequency, TF over GST control); and TTTTGT, with 1.42 fold enrichment (6-mer frequency, TF over GST control).
